Compound activity: PubChem BioAssay, National Center for Advancing Translational Sciences (NCATS)
Rows were chosen to be rich in hits. Some 2% of all compounds tested hit in one or more screens of this group.
Abeta rescue: compounds reversing amyloid beta toxicity in yeast | Potency, µM (highest dose often 46.1 µM), hits mostly activators | AID 1347071 | 0.063% of 410,000 active | yeast expressing A-beta42, growth rescue, OD600, 48 h; response scale: 0% DMSO, 100% iron-clioquinol control; note: nearly all actives have a fitted effect of over 55% in size
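Growth rescue measured by 600 nm absorbance after 48 h yeast culture at 30 C with compound. Values normalized between DMSO and an equimolar ferric chloride plus clioquinol control.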
Rango release inh: inhibitors of RanGTP-induced Rango-importin beta complex dissociation; O95149+P62826; Biochemical FRET Rango-importin beta, RanGTP-induced dissociation; Potency, µM (doses to about 46.1 µM), inactives show top-dose activity change, negative = inhibition; 0.071% of 340,000 active; AID 540253; calls by dose curve; note: % of control where 0% means no effect; nearly all actives have a fitted effect of over 45% in size
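Quantitative HTS using a FRET biosensor: 0.1 uM Rango, 0.25 uM importin beta, 0.6 uM Ran, 2 mM GTP, 0.2 uM RCC1 final, PBS with DTT, Tween-20 and BSA. Post-read taken 45 min after Ran addition.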
TDP43 rescue: rescues yeast growth from TDP-43 toxicity; TDP-43 expressing yeast growth rescue, BacTiter-Glo, 24 h; Potency, µM (titrated, usually from 46.1 µM), for inactives: at the top dose growth rescue (activation), actives largely listed as activators; 1.8% of 410,000 active; AID 652104; note: % of control where 0% means no effect; nearly all actives have a fitted effect of over 50% in size
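Yeast expressing TDP-43 (pregrown in raffinose, seeded at OD600=0.02 in galactose medium) exposed to compounds 24 hr at 30 deg C. Growth read by BacTiter-Glo luminescence; rescue of toxicity appears as increased signal.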
Rango complex inh: Rango-importin beta binding inhibition; Potency, µM (titrated, usually from 92.2 µM), for the others: top-dose inhibition of complex formation; Q14974; Rango CFP/YFP FRET sensor + importin beta, 45 min; 0.031% of 340,000 active; calls by dose curve;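 note: 0% = DMSO wells and 100% = buffer wells lacking importin beta; nearly all actives have a fitted effect of over 15% in size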
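Inhibition scored from the CFP 486 nm/YFP 530 nm FRET ratio 45 min after adding 0.125 microM importin beta to 50 nM Rango biosensor preincubated 5 min with compound (room temperature, PBS with DTT, Tween-20, BSA). No-importin wells as positive control.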
aSyn yeast inh: rescues yeast growth from alpha-synuclein toxicity | Yeast expressing alpha-synuclein, growth rescue, BacTiter-Glo, 24 h | Potency, µM (titrated, usually from 46.1 µM), for inactives: top-dose growth rescue (activation), hits mostly activators | 0.14% of 370,000 active | AID 652106; note: % of control where 0% means no effect; nearly all actives have a fitted effect of over 65% in size
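Rescue of yeast growth: cells expressing toxic alpha-synuclein, induced in galactose at OD600 0.02, incubated with compound 24 h at 30 C. ATP luminescence quantified growth; inhibitors of toxicity appear as activators.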
ASM inhibitor: inhibitors of human secretory acid sphingomyelinase. P17405. placental ASM, HMU-PC fluorogenic substrate, 60 min. Potency, µM (titrated, usually from 57.5 µM), inactives show top-dose activity change, negative = inhibition, hits mostly inhibitors. 0.006% of 340,000 active. AID 504937
Target sequence (P17405 47-631 limits assumed): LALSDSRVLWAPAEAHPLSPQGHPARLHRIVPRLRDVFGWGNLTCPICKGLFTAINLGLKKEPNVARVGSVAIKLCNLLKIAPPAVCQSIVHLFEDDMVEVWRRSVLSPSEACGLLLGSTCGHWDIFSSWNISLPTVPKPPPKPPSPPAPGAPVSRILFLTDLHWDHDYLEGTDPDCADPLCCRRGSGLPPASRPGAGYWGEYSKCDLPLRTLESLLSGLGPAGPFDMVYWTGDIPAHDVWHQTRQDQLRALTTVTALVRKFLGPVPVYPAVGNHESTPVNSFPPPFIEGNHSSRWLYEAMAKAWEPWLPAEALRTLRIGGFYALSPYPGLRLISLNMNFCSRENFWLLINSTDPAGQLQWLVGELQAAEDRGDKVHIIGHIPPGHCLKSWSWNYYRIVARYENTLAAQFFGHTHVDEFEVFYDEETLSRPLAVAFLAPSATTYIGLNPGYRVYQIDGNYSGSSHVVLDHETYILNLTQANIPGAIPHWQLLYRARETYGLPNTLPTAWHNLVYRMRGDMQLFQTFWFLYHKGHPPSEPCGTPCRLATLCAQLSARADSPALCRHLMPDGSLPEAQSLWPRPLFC
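Human placenta-derived ASM enzyme was preincubated with compound for 10 minutes at room temperature, then given fluorogenic substrate HMU-PC0 (9 uM final) for 60 minutes at 37 °C; a pH 10 stop preceded fluorescence reading at Ex 386/Em 447 nm.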
Starred values were filed as active, the others as inactive; i = inactive; ? = inconclusive; . = not tested or not shown; [ ] = remark or other dose. Unless noted, calls come from the whole dose curve; as a rule, active = well fitted curve in the direction sought with a large enough effect; inconclusive = small, poorly fitted or top-dose-only effect, or another doubt; inactive = no such curve, though single readings can be large; an effect the other way counts as inactive or inconclusive. Potency is the fitted concentration of half-maximal effect.

SMILES | Abeta rescue | Rango release inh | TDP43 rescue | Rango complex inh | aSyn yeast inh | ASM inhibitor
COc1ccc(Cn2c(CNS(=O)(=O)c3ccc(Cl)s3)nc3cccnc32)cc1 | i | . | 14% | . | . | .
Cn1c(OCC2CCCO2)nc2cc(-c3ccccc3)sc2c1=O (stereo not given) | i | . | 35µM* | . | 11% | .
CCSc1ncc(Cl)c(C(=O)Nc2nnc(CC)s2)n1 | i | . | ? | . | . | .
O=C(NCc1ccc(F)cc1)C(=O)NCC(c1ccco1)S(=O)(=O)c1cccs1 (stereo not given) | i | . | 4% | . | . | .
Cn1c(/C=C/c2ccc(Br)cc2)c([N+](=O)[O-])c(=O)n(C)c1=O | i | 15% | 20µM* | 1% | 0% | 0%
O=c1[nH][nH]c2c1[C@@H](c1ccc(F)cc1)O[C@H](C1CCCCC1)C2 | i | . | 14% | . | -2% | .
CCOc1ccccc1CNC(=O)c1cc2n(n1)CCCN(Cc1ccc(C)cc1)C2=O | ? | . | 35µM* | . | . | .
CCn1c(/C(C#N)=N/O)nc2ccccc21 | i | 1% | 18% | -4% | -7% | 0%
CS(=O)(=O)N(CC(=O)NCCSCc1ccccc1)c1cc(C(F)(F)F)ccc1Cl | i | . | ? | . | . | .
CCCCNC(=O)C1CCC(Cn2c(=O)c3sccc3n(CC(=O)N3CCCC3)c2=O)CC1 (stereo not given) | i | . | -4% | . | . | .
CCCc1cc(C(=O)Nc2ccc(C(=O)c3ccc(F)cc3)cc2)n(C)n1 | i | 9% | ? | 0% | -23% | -2%
O=C(Nc1ccc2c(c1)OCCO2)C1CC1c1ccccc1 (stereo not given) | ? | 13% | 25µM* | 0% | -20% | -2%
Clc1ccc(-n2nnnc2Sc2ncnc3sccc23)cc1 | i | 7% | 10µM* | 0% | -48% | -2%
CCCCc1ccc(NC(=O)CC(C)(C)C)cc1 | i | 2% | 20µM* | 0% | 2% | 0%
COc1cccc(C(C)(O)c2nc(-c3ccccc3C)cs2)c1 (stereo not given) | i | . | 15% | . | 2% | .
COc1ccc(-c2cc(NC=O)c3ncc(-c4ccc(OC)c(OC)c4)n3c2)c(OC)c1 | i | . | 27% | . | -18% | .
Cc1ccccc1N1C(=O)c2cccc3cccc(c23)C1=O | i | 1% | 20µM* | 6% | -22% | 0%
CC(=O)Nc1cccc(NC(=O)CCn2c(=O)sc3ccccc32)c1 | ? | -11% | 17% | 0% | -1% | 0%
CCCCN(C)C(=O)c1ccc2c(c1)N(Cc1cccc(F)c1)C(=O)c1ccccc1S2 | i | . | 22µM* | . | . | .
COc1cc(C2(C)SCCCS2)cc(OC)c1OC | i | . | -7% | . | -7% | .
O=C(Nc1c(Cl)cccc1Cl)c1cc(-c2cccc(O)c2)on1 | i | . | 16µM* | . | . | .
CC(C)(C)c1ccc(S(=O)(=O)Nc2ccc(C(O)(C(F)(F)F)C(F)(F)F)cc2)cc1 | ? | . | 35µM* | . | -25% | .
CCOC(=O)CNC(=O)CSc1nc(-c2ccc(OC)cc2)ns1 | i | 0% | 25µM* | ? | 17% | -4%
N#Cc1nc(-c2cccs2)oc1NCc1ccc2c(c1)OCO2 | i | -5% | 28µM* | 1% | 1% | 98%
Cc1ccc2c(c1)nnn2C1CCN(C(=O)c2ccccc2F)CC1 | i | -2% | 26% | -4% | -5% | 1%
COc1ccc(-n2c(=O)c3ccc(C(=O)NCc4ccc(C)cc4)cc3n(CC(=O)Nc3cccc(F)c3)c2=O)cc1 | i | . | 12% | . | -1% | .
C/C(=N\O)c1cc(Cl)cc(Cl)c1O | i | 1% | 14µM* | 0% | ? | 3%
COc1ccccc1CNC(=O)C1CCN(S(=O)(=O)c2c(C)noc2/C=C/c2cccs2)CC1 | i | . | 16% | . | . | .
COc1ccc(C(O)c2nc(-c3cccc(C(C)C)c3)cs2)cc1 (stereo not given) | i | . | 35µM* | . | 0% | .
